# A selection: hits, their analogues and other compounds. The true share with any hit is near 2.6%.
# IEC-6 tox-1 = IEC-6 cytotoxicity, counter-screen for KLF5 inhibitors; 0.78% of 290,000 active; inhibition, % at 5 µM; luminescence viability; in the data active = inhibition above about 22%;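 note: 0% = plate median of test compound wells and 100% = cytotoxic reference compound wells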
# Ba/F3 V617F tox = loss of viability in JAK2V617F-driven Ba/F3 cells; 1.1% of 220,000 active; AID 1446; inhibition, % at 5.6 µM; Ba/F3 EpoR-JAK2V617F viability, ATP luminescence;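 active = inhibition above the campaign mean plus 3 SD over all tested compounds, cut at about 24% in these data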;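 note: cytokine-independent growth of Ba/F3 cells driven by EpoR plus mutant JAK2; 0% = DMSO-treated cells and 100% = JAK inhibitor I control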
# BaF3 parental = counter-screen for JAK2V617F inhibitors: parental Ba/F3 viability inhibitors. 1.1% of 220,000 active. inhibition, % at 5.6 µM. CellTiter-Glo ATP luminescence;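 active = inhibition above a per-campaign cutoff, the mean inhibition of all tested compounds plus 3 SD, cut at about 27% in these data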;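 note: 0% = DMSO wells and 100% = JAK Inhibitor I control wells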
# KLF5 inh = inhibitors of KLF5 expression; AID 1700; 0.23% of 290,000 active; DLD-1 KLF5 promoter-luciferase reporter, luminescence; inhibition, % at 5 µM;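 active = inhibition above a per-plate limit of that plate's mean compound inhibition plus 3 SD, cut at about 60% in these data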;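 note: 0% = DMSO wells and 100% = LY294002 at 200 µM; higher means less KLF5 promoter-driven luciferase light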
# GPR7 antagonist = blocks human GPR7 receptor signaling; inhibition, % at 4.4 µM; GPR7-expressing cells, fluorescence antagonist assay; 1.1% of 290,000 active; AID 1861; in the data active = inhibition above about 16%, passing the limit was not always enough;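 note: cells stimulated with the agonist NPW; 0% = agonist with vehicle and 100% = vehicle without agonist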
# Target sequence (P48145 whole entry, looked up): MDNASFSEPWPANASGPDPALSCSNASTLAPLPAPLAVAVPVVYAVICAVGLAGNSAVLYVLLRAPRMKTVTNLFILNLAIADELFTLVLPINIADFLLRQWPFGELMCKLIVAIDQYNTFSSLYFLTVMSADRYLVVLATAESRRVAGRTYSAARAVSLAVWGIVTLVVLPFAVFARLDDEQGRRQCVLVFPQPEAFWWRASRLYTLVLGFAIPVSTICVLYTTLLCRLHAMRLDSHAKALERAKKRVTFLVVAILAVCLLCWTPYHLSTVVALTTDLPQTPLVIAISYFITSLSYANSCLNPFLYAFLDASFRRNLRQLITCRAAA
# DNA FID counter = displaces DNA intercalator in HCV helicase counter-screen; DNA fluorescent intercalator displacement, fluorescence; 0.17% of 290,000 active; inhibition, % at 7.9 µM; in the data active = inhibition above about 37%;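 note: 0% = vehicle and 100% = reference compound; higher means more ethidium bromide displaced from hairpin DNA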
# KLF5 inh confirm = KLF5 inhibition, confirmation assay. shares compounds with KLF5 inh. inhibition, % at 4 µM. DLD-1 KLF5 promoter firefly luciferase reporter, luminescence. 79% of 610 active. AID 1834;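 active = inhibition above a set limit taken from the earlier primary screen, cut at about 63% in these data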;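 note: 0% = DMSO wells and 100% = LY294002 at 200 µM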
# IEC-6 tox-2 = rat IEC-6 cytotoxicity, KLF5 inhibitor counter-screen. inhibition, % at 4 µM. shares compounds with KLF5 inh. 56% of 610 active. IEC-6 rat intestinal cells, viability luminescence; in the data active = inhibition above about 23%;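 note: cells exposed to compounds for 48 hours before viability read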
# Active calls of the source: *; / = no result given.
SMILES,IEC-6 tox-1,Ba/F3 V617F tox,BaF3 parental,KLF5 inh,GPR7 antagonist,DNA FID counter,KLF5 inh confirm,IEC-6 tox-2
CN1C(=O)C2C3c4ccccc4C(c4ccccc43)[C@@H]2C1=O (some centres not stated),2,/,/,-23,0,-9,/,/
Cc1oc(-c2cccc(Cl)c2)nc1CN1CCC(C(=O)NCCCN2CCCC2=O)CC1,-3,-4,7,-1,-1,-1,/,/
O=C(NCCc1ccccc1F)c1ccc2c(c1)OCCO2,2,/,/,100*,2,-9,108*,0
COc1cc2nc(=S)n3[nH]c(COc4ccccc4C)nc3c2cc1OC,-1,1,5,-1,2,-12,/,/
CN(C)c1ccc(/C=C/c2nc3ccccc3c(=O)[nH]2)cc1,20,/,/,99*,3,-7,94*,2
CC(C)(C)C(=O)Nc1cc2nn(-c3ccccc3)nc2cc1Cl,6,-2,4,83*,-8,-4,93*,9
CCOC(=O)c1sc(NC(=O)c2ccc3ncsc3c2)nc1C,-3,-4,-2,94*,9,0,75*,3
Cc1cc(C(=O)CN2C(=O)c3ccccc3S2(=O)=O)c(C)n1CC1CCCO1 (configuration not stated),-3,-3,1,83*,-1,-7,104*,17
COc1ccc(OC)c(N/C=C/C(=O)c2ccccc2)c1,4,/,/,70*,6,-13,76*,2
C=CCNC(=O)c1ccc(Sc2ccc(C)cc2)c([N+](=O)[O-])c1,9,1,2,-2,7,3,/,/
Cc1ccc(/C=C2/SC(=S)N(CCCC(=O)Nc3ccc(O)cc3)C2=O)cc1,5,1,-2,67*,-8,-7,107*,7
CC(C)CC(=O)NC(c1cccs1)c1ccc2cccnc2c1O (configuration not stated),12,65*,75*,77*,5,-29,86*,50*
O=C(CN(Cc1ccc(Br)cc1)S(=O)(=O)c1ccccc1)NCc1cccnc1,1,/,/,-39,-8,-15,/,/
O=C(N/N=C/c1cc(Cl)ccc1O)c1ccncc1,3,2,2,70*,-11,-6,88*,-4
CC(C)(C)c1ccc(C(=O)NCCOc2ccccc2F)cc1,-7,/,/,65*,7,-27,33,2
COc1ccccc1C(=O)COC(=O)c1ccc(N(C)C)cc1,-9,0,1,-71,-11,-12,/,/
COc1ccc(C(=O)CN2C(=O)c3ccccc3S2(=O)=O)cc1,-3,-3,-4,72*,-10,-5,56,-4
CCNC(=S)NNC(=O)c1cc(-c2ccc(OCC)cc2)nc2ccccc12,14,24*,31*,81*,-17,-15,79*,0
Cc1ccc(/C=C2\SC(=S)N(CCCC(=O)NC3CCCC3)C2=O)cc1,3,/,/,65*,5,-5,4,5
CNC1=C(N(C(C)=O)c2ccc(Br)cc2)C(=O)c2ccccc2C1=O,14,100*,102*,97*,-4,4,94*,18
CCOc1cc(Br)cc(/C=N/NC(=O)c2cccnc2)c1O,-1,/,/,100*,-16,-18,94*,-3
Cc1ccc2ccccc2[n+]1CCCS(=O)(=O)[O-],-3,-1,5,11,-8,3,/,/
CCOC(=O)c1c(-c2ccccc2)oc2ccc(O)c(CN(C)C)c12,8,4,8,1,-3,29,/,/
CCCNC(=O)COC(=O)/C=C/c1ccco1,5,2,6,2,-3,1,/,/
C=CCn1c(SCc2cc(C(C)=O)ccc2OCC)nc2ccccc2c1=O,34*,84*,79*,65*,15,-12,79*,64*
SMILES,IEC-6 tox-1,Ba/F3 V617F tox,BaF3 parental,KLF5 inh,GPR7 antagonist,DNA FID counter,KLF5 inh confirm,IEC-6 tox-2
CC(C)(C)c1ccc(C(=O)O/N=C(\N)c2ccccn2)cc1,-2,/,/,89*,-11,-30,96*,-12
CC(=O)c1cnc(Nc2nc(C)c3ccc(C)cc3n2)nc1C,-1,-2,0,-21,-19,-14,/,/
Cc1conc1NC(c1cccs1)c1ccc2cccnc2c1O (configuration not stated),7,97*,83*,70*,-6,-3,23,5
Cc1cccc(C)c1OCCNC(=O)OCc1ccccc1,1,5,4,-18,-5,-21,/,/
Cc1nc(NC(=O)CN2CCOCC2)sc1C(=O)N(C)C,3,/,/,-24,-23,-4,/,/
CC(C)OCCCNC(=O)c1ccc2c(c1)NC(=O)c1ccccc1S2,-1,/,/,-42,-14,-38,/,/
CCn1c(SCC(=O)NCc2ccc(C)cc2)nnc1-c1ccncc1,-3,-4,3,-13,-10,-4,/,/
CC1=Nc2cc(C(=O)NCCCOC(C)C)ccc2Sc2ccc(C)cc21,84*,74*,71*,74*,-9,-43,85*,59*
CCC1N=C(SC)NC(C)=C1C(=O)c1ccccc1 (configuration not stated),3,1,7,-12,-4,-3,/,/
COc1ccccc1C(c1nnnn1CS(=O)(=O)c1ccc(C)cc1)N1CCSCC1 (configuration not stated),2,5,8,-3,-2,6,/,/
CCCC1=Nc2cc(C(=O)NCCCOC(C)C)ccc2Sc2ccccc21,5,7,11,62*,3,-33,16,19
OCC1CCCCN1CCNCc1cn[nH]c1-c1cccc2ccccc12 (configuration not stated),-8,-1,-3,8,2,9,/,/
CCOc1ccc(Cc2nc(C)c(CC(=O)N3CCCCC3)c(=O)[nH]2)cc1,-1,2,7,-14,-5,-17,/,/
COc1ccc(N(C(=O)c2ccccc2C)S(=O)(=O)c2cccs2)cc1,72*,68*,74*,66*,15,-16,76*,62*
CSCC[C@H](NC(=O)c1ccc(Cl)c(S(=O)(=O)N2CCCC2)c1)c1nc2ccccc2[nH]1,-6,1,3,-14,4,-23,/,/
COc1ccccc1N=Nc1ccc(O)c2ncccc12,4,/,/,75*,-12,-19,47,1
COc1ccc(NCc2n[nH]c(=O)c3ccccc23)cc1,8,4,8,-11,-7,-4,/,/
CCC(=O)NC(c1cccs1)c1ccc2cccnc2c1O (configuration not stated),28*,77*,59*,78*,-6,-11,91*,81*
